High-throughput results as filed in PubChem BioAssay.
Dicer processing: human Dicer pre-microRNA cleavage inhibition | AID 1347074 | z-score at 25 µM | Q9UPY3 | cat-ELCCA pre-miR-21 Dicer processing, chemiluminescence; hits give high values | actives 6% (n = 47,000); in the data active means z-score above about 3, passing the limit was not always enough;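 further: plate controls were vehicle for no effect and no enzyme for full effect; higher signal means more uncleaved substrate so more Dicer inhibition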
The depositor's hits bear a star. This excerpt belongs to a sample that is enriched for hits.

Screening Cc1nn2c(-c3cccc(NS(=O)(=O)c4ccc(F)cc4)c3)nnc2c2ccccc12 returned Dicer processing 1.26.
Cc1ccc(OCCN2C(=O)C(=O)c3cc(C)ccc32)cc1 was read as Dicer processing 3.13*.
Screening CSCCC(NS(=O)(=O)c1ccc2c3c(cccc13)C(=O)N2)C(=O)O (stereo not given) returned Dicer processing 0.98.
Screening O=C(O)CC12CC3CC(CC(Cl)(C3)C1)C2 returned Dicer processing -0.55.
`O=C(NCc1ccco1)Oc1ccccc1` gave Dicer processing 1.21.
Screening CCCOc1nc2c(c(=O)n(C)c(=O)n2C)n1C(C)c1ccccc1 (stereo not given) returned Dicer processing 3.55*.
CC1CN(c2nc3ccccc3nc2SCC(=O)NC2CCCC2)CC(C)O1 (stereo not given) was read as Dicer processing 1.74.
Screening CC(=O)c1sc(-c2ccccc2)cc1NS(=O)(=O)c1ccc(C)c(Cl)c1 returned Dicer processing 0.19.
O=C1c2ccccc2C(=O)c2c(NCCc3ccc(O)cc3)ccc(NCCc3ccc(O)cc3)c21 was read as Dicer processing -1.44.
`N#Cc1c(-c2ccc(F)cc2)c2c([nH]c1=O)-c1ccccc1CC2` gave Dicer processing 0.96.
For O=C(CCSc1nnc(NC(=O)Cn2c(=O)oc3ccccc32)s1)Nc1ccccc1 the results were Dicer processing 2.59.
Screening CCCCOc1ccc(C2c3c(oc4ccccc4c3=O)C(=O)N2c2ccccn2)cc1 (stereo not given) returned Dicer processing 2.3.
`Cc1cc(C)c2c(c1)-c1cc(C)nn1C(c1cccc(O)c1O)N2` (stereo not given) gave Dicer processing 29.9*.
Screening O=C(Nc1nc2c(s1)CCc1ccccc1-2)c1ccc([N+](=O)[O-])s1 returned Dicer processing 0.57.
`CCCCCCCC1C(=O)N(S(=O)(=O)c2ccc(Cl)cc2)N=C1C` (stereo not given) gave Dicer processing 0.74.
Screening O=[N+]([O-])c1ccc2c(c1)S(=O)(=O)CC2Sc1cccs1 (stereo not given) returned Dicer processing -1.99.
`O=C1/C(=C\c2cccs2)SC(=S)N1c1ccc(S(=O)(=O)Nc2nccs2)cc1` gave Dicer processing -1.86.
COc1ccc(-c2csc(-c3cccnc3)n2)cc1 was read as Dicer processing 0.9.
O=C(CCCC(=O)c1ccccc1)c1ccccc1 was read as Dicer processing -2.23.
For COc1c(Cl)cc(Cl)cc1-c1cn2ccccc2n1 the results were Dicer processing -0.51.
O=c1oc2c(-c3ccccc3F)cc(O)cc2s1 was read as Dicer processing 9.17.
For CSc1sc(C#N)c2c1/C(=N/OC(=O)c1ccc(Cl)cc1)CCC2 the results were Dicer processing -2.43.
For Nc1n[nH]c(=O)c2cc(-c3ccc(Cl)cc3)[nH]c(=O)c12 the results were Dicer processing -0.77.
For COc1nc(NC(=O)NC(=O)c2c(OC)ccc([N+](=O)[O-])c2OC)nc(OC)n1 the results were Dicer processing -1.56.
`O=C(CSc1n[nH]c(=O)n1-c1ccc(OCc2ccccc2)cc1)c1ccc(Cl)cc1` gave Dicer processing -1.97.
Cc1c(S(=O)(=O)N2CCCc3ccccc32)cnn1-c1ccccc1 was read as Dicer processing 0.07.
`CCn1nc(C)cc1-c1n[nH]c(=S)n1-c1ccc(Cl)cc1` gave Dicer processing -0.1.
`Cc1cc2n(n1)C(c1ccc(N(C)C)cc1)Nc1c(C)cccc1-2` (stereo not given) gave Dicer processing 6.03*.
`Cc1ccc(S(=O)(=O)N2CCN(S(=O)(=O)c3ccccc3)C2c2ccc(N(C)C)cc2)cc1` (stereo not given) gave Dicer processing 2.09.
For Cc1ccc(S(=O)(=O)N2c3ccccc3OC2c2ccc(Cl)c(Cl)c2)cc1 (stereo not given) the results were Dicer processing 0.66.
`CC(C)(C)c1ccc(C2Nc3cccc4cccc(c34)N2)cc1` gave Dicer processing 4.96*.
Cc1cccc2c1N[C@H](c1ccc(C(=O)O)cc1)C1CC=CC21 (stereo not given in full) was read as Dicer processing 0.98.
For COCCOC(=O)C1=C(C)NC2=C(C(=O)CCC2)C1c1cc(OC)c(OC)cc1Br (stereo not given) the results were Dicer processing 2.35.
Screening Cc1ccccc1C(=O)Nc1nc2c(Br)cc(Br)cc2c(=O)s1 returned Dicer processing 0.94.
O=C(O)CSc1nnc2n1-c1ccc(Cl)cc1NN2 was read as Dicer processing -1.13.
`CS(=N)(=O)c1ccc(OC(=O)c2ccc(Cl)cc2)cc1` (stereo not given) gave Dicer processing -0.58.
For Clc1ccc2c(c1)C1CC(c3ccccc3)=NN1C(c1ccncc1)O2 (stereo not given) the results were Dicer processing 15*.
For CCOC(=O)c1c(CS(=O)(=O)c2ccccc2)n(C)c2cc(Br)c(O)cc12 the results were Dicer processing 1.36.
